Data from the supplement of paper PMC6522484.
± gives the standard deviation of the averaged measurements.

How the values were obtained:
DLD1 [1] = test: cell viability (CellTiter-Glo) relative to plate median (fraction of plate median); higher = more viable cells; details: 5 µM; treatment time 24 h; reporter: 7TFP
How it was run: (§1)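 Colorectal cancer lines with stably integrated lentiviral TCF/Wnt firefly luciferase reporters received library compounds at a final 5 µM, 24 h after seeding into 384-well plates, for a 24 h exposure. Reported figures are plate-median-normalised firefly luciferase or CellTiterGlo luminescence per well. They average two independent replicates.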

HCT116 = test: as above; details: 5 µM; treatment time 24 h; reporter: TCF4/Wnt
How it was run: as §1

SW480 [2] = test: as above; details: 5 µM; treatment time 24 h; reporter: 7TFP
How it was run: as §1

DLD1 [3] = test: TCF/Wnt firefly luciferase reporter signal relative to plate median (fraction of plate median); higher = higher Wnt reporter signal; details: 5 µM; treatment time 24 h; reporter: 7TFP
How it was run: as §1

SW480 [4] = test: as above; details: 5 µM; treatment time 24 h; reporter: 7TFP
How it was run: as §1

| SMILES | cell viability (DLD1 [1]) | cell viability (HCT116) | cell viability (SW480 [2]) | TCF/Wnt firefly luciferase reporter signal (DLD1 [3]) | TCF/Wnt firefly luciferase reporter signal (SW480 [4]) |
| --- | --- | --- | --- | --- | --- |
| CN[C@@H](C)[C@@H](O)c1ccccc1 | 0.9265 ± 0.0021 | 1.02 ± 0.035 | 0.978 ± 0.06 | 0.993 ± 0.067 | 1.03 ± 0.064 |
| C=C(C)[C@@H]1CC[C@]2(C(=O)O[C@@H]3O[C@H](CO[C@@H]4O[C@H](CO)[C@@H](O[C@@H]5O[C@@H](C)[C@H](O)[C@@H](O)[C@H]5O)[C@H](O)[C@H]4O)[C@@H](O)[C@H](O)[C@H]3O)CC[C@]3(C)[C@H](C[C@H]4OC(=O)C[C@@H](O)[C@]5(C)[C@@H]4[C@@]3(C)CC[C@H]5C(=C)C)[C@@H]12 [Chiisanoside (5)] | 0.873 ± 0.16 | 0.958 ± 0.074 | 0.945 ± 0.059 | 0.817 ± 0.059 | 0.948 ± 0.12 |
| CC(C)(O)[C@@H]1[C@H]2OC(=O)[C@@H]1[C@]1(O)C[C@H]3O[C@]34C(=O)O[C@H]2[C@]14C | 1.03 ± 0.046 | 0.949 ± 0.021 | 1.025 ± 0.0071 | 1.02 ± 0.17 | 1.04 ± 0.089 |
| C[C@@H]1C[C@@H]([C@H](O)CC2CC(=O)NC(=O)C2)C(=O)[C@@H](C)C1 | 0.892 ± 0.059 | 0.5955 ± 0.0035 | 0.967 ± 0.076 | 0.387 ± 0.088 | 0.665 ± 0.15 |
| C[C@]12CC[C@H](O)C[C@@H]1CC[C@@H]1[C@@H]2CC[C@]2(C)C(=O)CC[C@@H]12 | 0.956 ± 0.038 | 0.9945 ± 0.0078 | 1.01 ± 0.11 | 1.075 ± 0.0071 | 1.01 ± 0.033 |
| CC(C)=CCC[C@]1(C)C=Cc2c(O)c3c(c(CC=C(C)C)c2O1)O[C@]12C(=C[C@@H]4C[C@H]1C(C)(C)O[C@@]2(C/C=C(/C)C(=O)O)C4=O)C3=O | 0.965 ± 0.12 | 0.993 ± 0.053 | 1.09 ± 0.14 | 1.05 ± 0.095 | 1.09 ± 0.028 |
| Cc1cc2c(C(C)C)c(O)c(O)c(C=O)c2c(O)c1-c1c(C)cc2c(C(C)C)c(O)c(O)c(C=O)c2c1O | 0.974 ± 0.037 | 0.969 ± 0.044 | 0.976 ± 0.03 | 0.966 ± 0.048 | 1.04 ± 0.11 |
| CC(=O)[O][Hg][c]1ccccc1 | 0.0442 ± 0.012 | 0.0479 ± 0.031 | 0.0258 ± 0.0048 | 0.0227 ± 0.0033 | 0.0222 ± 0.0026 |
| CC(=O)O[C@@H]1[C@H]2CC[C@H]3[C@@](C)(O)[C@@H]4C[C@H](O)C(C)(C)[C@@]4(O)[C@H](O)C[C@@]13C[C@@]2(C)O | 1.04 ± 0.014 | 1.105 ± 0.0071 | 1.09 ± 0.064 | 1.04 ± 0.014 | 0.984 ± 0.19 |
| CCC[C@H]1CCCCN1 | 1.01 ± 0.021 | 0.936 ± 0.046 | 0.983 ± 0.039 | 1.04 | 1.05 ± 0.087 |
| CCCC(=O)O[C@@H]1[C@@H](C)[C@@]2(O)[C@@H](C=C(CO)C[C@]3(O)C(=O)C(C)=C[C@@H]23)[C@@H]2C(C)(C)[C@]12OC(=O)CCC | 0.9955 ± 0.0021 | 0.991 ± 0.069 | 1.02 ± 0.033 | 1.03 ± 0.1 | 0.984 ± 0.0085 |
| COC(=O)NC(=S)Nc1ccccc1NC(=S)NC(=O)OC | 0.944 ± 0.071 | 0.966 ± 0.09 | 0.973 ± 0.0071 | 1.17 ± 0.042 | 1.02 ± 0.31 |
| CCC(C)C(=O)O[C@@H]1C[C@@]2(C)[C@H](c3ccoc3)OC(=O)CC23OC2(C)O[C@]14[C@]1(C)[C@@H](CC(=O)OC)C5(C)CC1(O)[C@](O)(C5OC(=O)C1(C)OC1C)[C@@H](OC(C)=O)[C@]34O2 (stereo not given in full) | 0.972 ± 0.027 | 0.961 ± 0.11 | 1 ± 0.013 | 1.04 ± 0.014 | 0.928 ± 0.19 |
| COC(=O)[C@]1(C)CC[C@]2(C)CC[C@]3(C)C4=CCc5c(cc(O)c(O)c5C)[C@]4(C)CC[C@@]3(C)[C@@H]2C1 | 0.9465 ± 0.0078 | 1.045 ± 0.0071 | 1.005 ± 0.0071 | 1.03 ± 0.054 | 1.11 ± 0.014 |
| OC[C@@H]1CCCN2CCCC[C@H]12 | 1.04 ± 0.014 | 1 ± 0.053 | 0.995 ± 0.036 | 0.898 ± 0.14 | 0.964 ± 0.065 |
| O=C(O)CF | 0.951 ± 0.049 | 0.968 ± 0.059 | 1.035 ± 0.0071 | 1.05 ± 0.014 | 1.07 ± 0.042 |
| COc1ccc(/C=C/c2cc(O)cc(O)c2)cc1 | 1.05 ± 0.057 | 1.01 ± 0.021 | 0.982 ± 0.018 | 1.25 ± 0.33 | 1.21 ± 0.099 |
| Cc1[nH]c2ccccc2c1CN(C)C | 1.05 ± 0.014 | 1.18 ± 0.11 | 1.085 ± 0.0071 | 1.07 ± 0.11 | 1.07 ± 0.057 |
| CC1=C(O)C(=O)C=C2C1=CC=C1[C@@]2(C)CC[C@@]2(C)[C@@H]3C[C@](C)(C(=O)O)CC[C@]3(C)CC[C@]12C | 0.801 ± 0.11 | 0.837 ± 0.065 | 1 ± 0.012 | 0.863 ± 0.083 | 0.787 ± 0.12 |
| C=C(C)[C@H]1Cc2c(ccc3c2O[C@@H]2COc4cc(OC)c(OC)cc4[C@@H]2C3=O)O1 | 0.851 ± 0.054 | 0.637 ± 0.11 | 1.01 ± 0.05 | 0.738 ± 0.04 | 0.753 ± 0.17 |
| C[C@]12CCC(=O)C=C1C=C[C@@H]1[C@@H]2CC[C@@]2(C)[C@H]1CC[C@@]2(O)CCC(=O)O | 1.02 ± 0.07 | 1.16 ± 0.014 | 1.04 ± 0.028 | 1.01 ± 0.05 | 1.06 |
| COc1ccc(C(=O)O[C@H]2CC[C@@]3(C)[C@@H]4CC[C@H]5[C@]6(O)C[C@H](O)[C@@]7(O)[C@@H](CN8C[C@@H](C)CC[C@H]8[C@@]7(C)O)[C@]6(O)C[C@@]53O[C@]24O)cc1OC | 0.98 ± 0.043 | 0.942 ± 0.083 | 1.02 ± 0.099 | 1.03 ± 0.14 | 1.05 ± 0.087 |
| COc1cc2c(cc1O)CCN[C@@H]2C | 0.997 ± 0.0014 | 1.06 ± 0.099 | 1.015 ± 0.0071 | 0.89 ± 0.16 | 0.966 ± 0.049 |
| CC1(C)C(=O)C=C[C@@]2(C)C1=C(O)C(=O)[C@]1(C)[C@@H]2CC[C@@]2(C)[C@H](c3ccoc3)C[C@H]3O[C@]321 | 0.925 ± 0.029 | 1.13 ± 0.057 | 0.91 ± 0.034 | 0.986 ± 0.062 | 1.02 ± 0.055 |
| CNc1ccccc1C(=O)O | 0.923 ± 0.12 | 0.85 ± 0.12 | 1.004 ± 0.0085 | 0.931 ± 0.088 | 1.1 ± 0.078 |
| COc1ccc(C[C@H]2NC[C@H](O)[C@H]2OC(C)=O)cc1 | 0.831 ± 0.052 | 0.513 ± 0.065 | 1.06 ± 0.042 | 0.248 ± 0.011 | 0.357 ± 0.036 |
